Measured values from the supplement of paper PMC10849652.
Of roughly 7,900 targets only a part is listed; those with a hit were picked by preference. About 0.6% of all pairs of compound and target were hits.

Compound: O=C(O)c1ccc2c(c1)nc(Nc1cccc(Cl)c1)c1ccncc12 [silmitasertib]
Test: log2 fold change, soluble protein after heating vs DMSO (PISA); higher = thermal stabilisation; K562 cells, 10 uM, 30 min; active = over 0.2 and 3.5 SD of the protein, either way, in both replicates (recomputed)
In short: (§1)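 Thermal stability values are relative to control samples and come from duplicates. They are expressed as log2 fold changes. For measurement, K562 cells (2×10^6 cells/mL) received 10 μM compound for 30 min, and aliquots were heated for 3 min over 48°C-58°C, pooled, and extracted at 4°C in PBS with 0.5% NP-40. Soluble protein, the supernatant after 21,000xg for 90 min, was quantified by TMTpro 16plex LC-MS/MS with equalised channel sums.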

Chain of UniProt Q14978 (Q14978 whole entry, looked up): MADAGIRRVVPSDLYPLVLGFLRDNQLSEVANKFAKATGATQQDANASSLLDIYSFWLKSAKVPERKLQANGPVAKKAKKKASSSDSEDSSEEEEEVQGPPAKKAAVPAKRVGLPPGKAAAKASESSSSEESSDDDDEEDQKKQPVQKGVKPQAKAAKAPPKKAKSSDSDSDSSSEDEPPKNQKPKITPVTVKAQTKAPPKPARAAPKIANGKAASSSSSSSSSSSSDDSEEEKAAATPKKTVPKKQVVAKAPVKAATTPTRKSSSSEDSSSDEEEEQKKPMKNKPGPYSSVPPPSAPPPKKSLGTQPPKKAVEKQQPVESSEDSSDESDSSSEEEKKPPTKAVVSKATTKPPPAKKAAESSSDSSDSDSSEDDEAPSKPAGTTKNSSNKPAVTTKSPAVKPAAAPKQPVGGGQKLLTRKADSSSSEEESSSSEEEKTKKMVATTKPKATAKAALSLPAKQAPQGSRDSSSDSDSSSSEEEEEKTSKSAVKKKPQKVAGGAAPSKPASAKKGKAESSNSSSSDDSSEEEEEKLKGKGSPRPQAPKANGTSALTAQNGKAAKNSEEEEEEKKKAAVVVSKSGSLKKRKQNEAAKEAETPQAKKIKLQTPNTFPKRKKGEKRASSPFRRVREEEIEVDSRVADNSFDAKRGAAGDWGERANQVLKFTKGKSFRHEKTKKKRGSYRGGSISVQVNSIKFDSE
Chain of UniProt Q9BUK6 (Q9BUK6 whole entry, looked up): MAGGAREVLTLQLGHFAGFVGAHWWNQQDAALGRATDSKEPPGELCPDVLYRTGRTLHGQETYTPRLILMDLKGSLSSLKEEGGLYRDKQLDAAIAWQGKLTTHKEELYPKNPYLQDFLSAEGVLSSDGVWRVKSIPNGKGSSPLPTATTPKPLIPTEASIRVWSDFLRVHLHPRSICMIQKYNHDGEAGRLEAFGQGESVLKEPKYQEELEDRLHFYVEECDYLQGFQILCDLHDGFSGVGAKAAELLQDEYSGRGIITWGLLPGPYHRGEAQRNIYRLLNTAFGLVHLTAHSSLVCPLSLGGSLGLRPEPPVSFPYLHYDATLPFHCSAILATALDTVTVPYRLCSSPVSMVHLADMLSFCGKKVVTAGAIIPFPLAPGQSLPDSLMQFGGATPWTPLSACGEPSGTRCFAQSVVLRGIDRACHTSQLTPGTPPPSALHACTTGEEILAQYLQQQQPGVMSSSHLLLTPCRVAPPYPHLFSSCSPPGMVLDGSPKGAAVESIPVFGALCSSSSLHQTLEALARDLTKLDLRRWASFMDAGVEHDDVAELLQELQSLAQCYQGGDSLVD
Chain of UniProt Q00013 (Q00013 whole entry, looked up): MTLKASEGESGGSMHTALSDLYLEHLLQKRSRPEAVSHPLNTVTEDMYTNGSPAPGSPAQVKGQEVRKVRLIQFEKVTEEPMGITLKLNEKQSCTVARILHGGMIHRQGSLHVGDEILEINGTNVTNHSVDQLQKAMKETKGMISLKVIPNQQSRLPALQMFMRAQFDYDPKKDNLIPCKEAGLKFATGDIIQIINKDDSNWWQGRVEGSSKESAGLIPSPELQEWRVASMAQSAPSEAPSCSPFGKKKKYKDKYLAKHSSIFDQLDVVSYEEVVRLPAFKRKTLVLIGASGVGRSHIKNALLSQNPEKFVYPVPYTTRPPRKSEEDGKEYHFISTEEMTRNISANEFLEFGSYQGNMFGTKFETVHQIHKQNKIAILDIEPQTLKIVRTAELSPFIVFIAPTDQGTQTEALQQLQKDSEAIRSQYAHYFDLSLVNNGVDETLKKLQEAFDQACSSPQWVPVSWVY
Chain of UniProt Q9UBD5 (Q9UBD5 whole entry, looked up): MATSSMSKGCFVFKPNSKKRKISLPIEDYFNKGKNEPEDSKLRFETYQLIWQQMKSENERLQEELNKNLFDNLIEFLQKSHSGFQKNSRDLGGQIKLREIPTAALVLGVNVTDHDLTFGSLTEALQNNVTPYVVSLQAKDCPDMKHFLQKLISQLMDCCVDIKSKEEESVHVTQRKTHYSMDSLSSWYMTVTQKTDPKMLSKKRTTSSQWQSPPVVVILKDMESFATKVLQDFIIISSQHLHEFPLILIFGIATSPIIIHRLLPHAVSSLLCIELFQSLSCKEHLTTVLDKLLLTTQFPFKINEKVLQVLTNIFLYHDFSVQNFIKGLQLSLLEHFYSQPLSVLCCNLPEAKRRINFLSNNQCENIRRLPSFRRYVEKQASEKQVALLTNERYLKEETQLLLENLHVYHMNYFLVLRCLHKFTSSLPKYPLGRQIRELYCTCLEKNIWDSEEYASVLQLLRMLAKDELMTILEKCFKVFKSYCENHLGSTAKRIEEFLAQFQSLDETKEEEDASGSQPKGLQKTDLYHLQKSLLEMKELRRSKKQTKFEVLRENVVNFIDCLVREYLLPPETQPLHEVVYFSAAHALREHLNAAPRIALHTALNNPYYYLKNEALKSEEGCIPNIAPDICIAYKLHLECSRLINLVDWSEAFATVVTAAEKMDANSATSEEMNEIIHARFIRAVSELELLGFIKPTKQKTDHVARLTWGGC
Chain of UniProt O14950 (O14950 whole entry, looked up): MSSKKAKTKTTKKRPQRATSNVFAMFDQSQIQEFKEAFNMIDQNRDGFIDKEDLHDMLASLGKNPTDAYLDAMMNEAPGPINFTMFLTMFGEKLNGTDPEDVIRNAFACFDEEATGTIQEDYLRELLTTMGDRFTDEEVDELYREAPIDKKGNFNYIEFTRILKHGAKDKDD
Chain of UniProt P43246 (P43246 whole entry, looked up): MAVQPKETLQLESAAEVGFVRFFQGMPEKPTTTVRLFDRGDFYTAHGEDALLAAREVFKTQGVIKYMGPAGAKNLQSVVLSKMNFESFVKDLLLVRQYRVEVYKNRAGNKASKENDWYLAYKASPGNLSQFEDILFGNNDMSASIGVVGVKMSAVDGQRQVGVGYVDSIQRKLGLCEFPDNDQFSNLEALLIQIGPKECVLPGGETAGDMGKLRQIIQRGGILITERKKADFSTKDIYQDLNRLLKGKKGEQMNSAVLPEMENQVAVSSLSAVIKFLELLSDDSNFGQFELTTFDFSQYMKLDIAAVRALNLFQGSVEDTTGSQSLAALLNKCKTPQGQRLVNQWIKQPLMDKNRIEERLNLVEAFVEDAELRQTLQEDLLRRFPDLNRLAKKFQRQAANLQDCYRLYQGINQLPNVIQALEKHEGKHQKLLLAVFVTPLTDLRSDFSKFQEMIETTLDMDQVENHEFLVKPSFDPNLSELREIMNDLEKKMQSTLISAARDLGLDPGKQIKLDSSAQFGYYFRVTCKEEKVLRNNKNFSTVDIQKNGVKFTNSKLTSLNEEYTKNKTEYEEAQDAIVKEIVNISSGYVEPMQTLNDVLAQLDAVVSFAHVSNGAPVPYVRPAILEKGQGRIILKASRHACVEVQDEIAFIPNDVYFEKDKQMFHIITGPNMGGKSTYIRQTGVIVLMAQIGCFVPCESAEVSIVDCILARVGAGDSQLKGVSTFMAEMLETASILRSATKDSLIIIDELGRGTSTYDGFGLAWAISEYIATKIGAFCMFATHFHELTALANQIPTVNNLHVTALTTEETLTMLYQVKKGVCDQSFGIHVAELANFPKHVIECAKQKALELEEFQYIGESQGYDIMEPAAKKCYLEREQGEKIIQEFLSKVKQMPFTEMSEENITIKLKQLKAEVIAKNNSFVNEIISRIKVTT
Chain of UniProt P46934 (P46934 whole entry, looked up): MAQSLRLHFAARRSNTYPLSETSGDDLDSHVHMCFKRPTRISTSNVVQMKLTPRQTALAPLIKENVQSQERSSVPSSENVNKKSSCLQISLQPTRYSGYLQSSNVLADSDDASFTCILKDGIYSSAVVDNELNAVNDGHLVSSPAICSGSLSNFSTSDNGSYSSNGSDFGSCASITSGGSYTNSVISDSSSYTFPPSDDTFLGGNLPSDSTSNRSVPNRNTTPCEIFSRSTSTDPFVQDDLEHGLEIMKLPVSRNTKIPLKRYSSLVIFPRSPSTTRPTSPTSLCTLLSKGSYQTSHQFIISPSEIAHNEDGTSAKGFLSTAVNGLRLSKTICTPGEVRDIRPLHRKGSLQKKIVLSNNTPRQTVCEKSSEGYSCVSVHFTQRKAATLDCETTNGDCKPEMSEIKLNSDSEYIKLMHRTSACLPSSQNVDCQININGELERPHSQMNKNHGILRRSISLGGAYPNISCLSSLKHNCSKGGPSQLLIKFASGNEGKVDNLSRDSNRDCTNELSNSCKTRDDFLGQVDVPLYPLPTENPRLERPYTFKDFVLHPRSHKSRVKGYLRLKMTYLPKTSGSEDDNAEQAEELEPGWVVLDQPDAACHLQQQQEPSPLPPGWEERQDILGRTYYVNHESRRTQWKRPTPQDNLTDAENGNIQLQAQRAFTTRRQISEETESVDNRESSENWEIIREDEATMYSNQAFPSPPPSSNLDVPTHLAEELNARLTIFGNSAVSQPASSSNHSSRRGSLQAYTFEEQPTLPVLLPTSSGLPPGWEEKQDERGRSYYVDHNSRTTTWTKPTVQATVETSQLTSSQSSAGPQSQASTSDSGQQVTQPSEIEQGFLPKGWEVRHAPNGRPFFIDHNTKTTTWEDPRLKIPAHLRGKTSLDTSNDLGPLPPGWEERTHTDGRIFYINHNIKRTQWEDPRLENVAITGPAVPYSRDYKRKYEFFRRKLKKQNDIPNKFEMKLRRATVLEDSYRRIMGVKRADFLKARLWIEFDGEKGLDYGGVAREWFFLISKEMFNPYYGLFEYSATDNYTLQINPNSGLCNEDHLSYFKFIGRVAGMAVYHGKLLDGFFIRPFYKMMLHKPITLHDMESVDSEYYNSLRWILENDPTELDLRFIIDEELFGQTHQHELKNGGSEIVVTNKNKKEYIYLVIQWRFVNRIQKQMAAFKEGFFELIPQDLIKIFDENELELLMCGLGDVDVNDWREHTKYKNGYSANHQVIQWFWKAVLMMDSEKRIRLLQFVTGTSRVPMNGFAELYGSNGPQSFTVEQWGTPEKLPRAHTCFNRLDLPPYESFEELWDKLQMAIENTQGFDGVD
Chain of UniProt P56556 (P56556 whole entry, looked up): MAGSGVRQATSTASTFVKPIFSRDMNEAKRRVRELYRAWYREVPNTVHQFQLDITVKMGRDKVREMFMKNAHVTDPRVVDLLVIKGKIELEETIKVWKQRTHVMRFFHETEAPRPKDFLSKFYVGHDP

log2 fold change, inactive:
MSH2 (UniProt P43246) 0.037
MT-ATP6 (UniProt P00846) -0.005
MRPS2 (UniProt Q9Y399) -0.103
NOB1 (UniProt Q9ULX3) -0.096
MPP1 (UniProt Q00013) 0.022
NUCKS1 (UniProt Q9H1E3) -0.008
ORC3 isoform 2 (UniProt Q9UBD5) 0.058
NOLC1 isoform 2 (UniProt Q14978) -0.037
NEDD4 isoform 4 (UniProt P46934) 0.064
MRPS22 (UniProt P82650) -0.071
MSTO1 (UniProt Q9BUK6) -0.015
NCAPD2 (UniProt Q15021) 0.135
MYL12B (UniProt O14950) -0.037
NEU1 (UniProt Q99519) 0.04
NA, A0A096LPI6 0.024
MRPS33 (UniProt Q9Y291) -0.066

Compound: O=C1NC(=O)C(c2cnc3ccccn23)=C1c1cn2c3c(cc(F)cc13)CN(C(=O)N1CCCCC1)CC2
Test: as above
In short: as §1

log2 fold change, inactive:
NFATC2 (UniProt Q13469) -0.062
MRPS18B (UniProt Q9Y676) -0.03
PACS1 (UniProt Q6VY07) 0.062
NUP205 (UniProt Q92621) -0.073
NA, A0A0B4J2A0 -0.059
OSBP (UniProt P22059) -0.131
MKNK1 (UniProt Q9BUB5) 0.019
NMNAT1 (UniProt Q9HAN9) 0.259
MRPS25 (UniProt P82663) 0.062
NME1 isoform 2 (UniProt P15531) -0.089
MRPL47 (UniProt Q9HD33) -0.011
NDUFA12 (UniProt Q9UI09) 0.004
MOV10 (UniProt Q9HCE1) 0.187
MTHFD1, A0A384N5Y3 -0.056
MRPS5 (UniProt P82675) -0.039
NFATC2IP (UniProt Q8NCF5) 0.02
NOL11 (UniProt Q9H8H0) 0.02
NDUFA6 (UniProt P56556) -0.131
OSBPL8 (UniProt Q9BZF1) 0.079
NOSIP (UniProt Q9Y314) -0.095
NR2C2 isoform 2 (UniProt P49116) 0.03
NDUFB8 (UniProt O95169) -0.172
NQO1 (UniProt P15559) -0.149
MSH2 (UniProt P43246) -0.091
MT-ATP6 (UniProt P00846) 0.037
MRPS2 (UniProt Q9Y399) -0.021
NOB1 (UniProt Q9ULX3) 0.062
MPP1 (UniProt Q00013) 0.027
NUCKS1 (UniProt Q9H1E3) -0.044
ORC3 isoform 2 (UniProt Q9UBD5) 0.008
NOLC1 isoform 2 (UniProt Q14978) -0.037
NEDD4 isoform 4 (UniProt P46934) -0.008
MRPS22 (UniProt P82650) -0.069
MSTO1 (UniProt Q9BUK6) -0.045
NCAPD2 (UniProt Q15021) 0.014
MYL12B (UniProt O14950) -0.042
NEU1 (UniProt Q99519) -0.066
NA, A0A096LPI6 -0.043
MRPS33 (UniProt Q9Y291) 0.016
